Laboratory results published in the supplement of paper PMC6953052.
Where a name gives a salt, the structure may show the parent alone. The full ranking holds about 1,700 compounds; the median of “fraction of GFP-LC3-positive cells (≥5 vesicles/cell)” is about 0.43, and the highest 2% start at about 0.81. The sample holds the highest values, similar compounds and a random draw of the others, so the mix is not that of the screen.

Tested on: CbCln3 Δex7/8/Δex7/8 GFP-LC3 cerebellar neuronal cells
Assay: fraction of GFP-LC3-positive cells (≥5 vesicles/cell); higher = more autophagosome accumulation
Procedure, shortened: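 In 384-well plates at 2 × 10^3 cells per well, GFP-LC3-expressing wild-type or mutant CbCln3 cerebellar cells took ~50 nL of compound in DMSO by pin transfer, in duplicate, for 24 h at 33 °C. Staining with Hoechst 33342 and LysoTracker Red over the final 30 min preceded fixation in 3.2% PFA and imaging of three fields per well at 10×. CellProfiler then counted GFP-LC3 vesicles in each cell, and out-of-focus images were dropped before the fraction of cells with 5 or more vesicles was averaged over duplicates.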

Question: With `C=C(C)[C@H]1O[C@H]2CC[C@@]3(C)[C@@](O)(CC[C@H]4[C@@H]5OC(C)(C)[C@H]6C[C@@H]7C(=C)Cc8c(Cl)cc9[nH]c(c5c9c8[C@@]76O)[C@@]43C)[C@]23O[C@@H]3[C@H]1O` as the compound, how does the “fraction of GFP-LC3-positive cells” value read?
Answer: 0.866

Question: With `CC[C@H]1CN2CCc3cc(OC)c(OC)cc3[C@@H]2C[C@@H]1C[C@H]1NCCc2cc(OC)c(OC)cc21.Cl.Cl` [Emetine dihydrochloride] as the compound, how does the “fraction of GFP-LC3-positive cells” value read?
Answer: 0.546

Question: For `Br.C[C@@H]1NCCc2cc(O)c(O)cc21` [Salsolinol hydrobromide], which “fraction of GFP-LC3-positive cells” value is on record?
Answer: 0.504

Question: `C/C=C(/C)C(=O)O[C@H]1C(C)=C2[C@H]([C@@H]1OC(=O)CCCCCCC)[C@@](C)(OC(C)=O)C[C@H](OC(=O)CCC)[C@@]1(O)[C@H]2OC(=O)[C@@]1(C)O` was tested. Which “fraction of GFP-LC3-positive cells” value did it give?
Answer: 0.847

Question: With `N=C(N)NOCC[C@H](N)C(=O)O.O.O=S(=O)(O)O` [Canavanine sulfate monohydrate (L,+)] as the compound, how does the “fraction of GFP-LC3-positive cells” value read?
Answer: 0.416

Question: Which “fraction of GFP-LC3-positive cells” value does the source give for `CCCC(C)(COC(N)=O)COC(=O)NC(C)C` (stereo not given) [Carisoprodol] here?
Answer: 0.466

Question: With `C[N+](C)(C)CCCCCCCCCC[N+](C)(C)C.[Br-].[Br-]` [Decamethonium bromide] as the compound, how does the “fraction of GFP-LC3-positive cells” value read?
Answer: 0.418

Question: `C/C1=C/C(=O)O[C@@H]2C[C@@H](CC[C@H](C)/C=C\CC1)O[C@@](O)([C@@H]1CSC(=O)N1)C2` [Latrunculin B] was tested. Which “fraction of GFP-LC3-positive cells” value did it give?
Answer: 0.84

Question: With `C[C@@]12N[C@@H](Cc3ccccc31)c1ccccc12.O=C(O)/C=C\C(=O)O` [(-)-MK 801 hydrogen maleate] as the compound, how does the “fraction of GFP-LC3-positive cells” value read?
Answer: 0.432

Question: For `CC(=O)c1c(O)c(C)c(O)c(Cc2c(O)c3c(c(C(=O)/C=C/c4ccccc4)c2O)OC(C)(C)C=C3)c1O` [Rottlerin], which “fraction of GFP-LC3-positive cells” value is on record?
Answer: 0.553

Question: With `CC(=O)c1c(O)c(C)c(O)c(Cc2c(O)c3c(c(C(=O)/C=C/c4ccccc4)c2O)OC(C)(C)C=C3)c1O` as the compound, how does the “fraction of GFP-LC3-positive cells” value read?
Answer: 0.551

Question: `CC(=O)O[C@H]1CC[C@@]2(C)C(=CC[C@@H]3[C@@H]2CC[C@]2(C)C(=O)CC[C@@H]32)C1` [Dehydroisoandosterone 3-acetate] was tested. Which “fraction of GFP-LC3-positive cells” value did it give?
Answer: 0.384

Question: Which “fraction of GFP-LC3-positive cells” value does the source give for `CN1C(CC(O)c2ccccc2)CCCC1CC(O)c1ccccc1.Cl` (stereo not given) [Lobelanidine hydrochloride] here?
Answer: 0.433

Question: With `COc1cc2c(cc1O)[C@@H]1Cc3ccc(OC)c(O)c3CN1CC2` [Scoulerine] as the compound, how does the “fraction of GFP-LC3-positive cells” value read?
Answer: 0.821

Question: With `COc1ccc2c(c1O)-c1c(OC)c(OC)cc3c1[C@H](C2)N(C)CC3` [Isocorydine (+)] as the compound, how does the “fraction of GFP-LC3-positive cells” value read?
Answer: 0.379

Question: Which “fraction of GFP-LC3-positive cells” value does the source give for `COc1ccc2c(c1OC)CN1CCc3cc4c(cc3C1C2)OCO4` (stereo not given) [(d,l)-Tetrahydroberberine] here?
Answer: 0.303

Question: How did the “fraction of GFP-LC3-positive cells” value turn out when `C[C@H]1O[C@@H](OC2CC[C@]3(C=O)[C@H]4CC[C@]5(C)[C@@H](C6=CC(=O)OC6)CC[C@]5(O)[C@@H]4CC[C@]3(O)C2)C[C@H](O)[C@@H]1O` (stereo not given in full) [Helveticoside] was run?
Answer: 0.378

Question: With `N#CC(C#N)=Cc1ccc(O)cc1` [Tyrphostin-8] as the compound, how does the “fraction of GFP-LC3-positive cells” value read?
Answer: 0.461

Question: For `CCN1C[C@@]2(COC)C3[C@@H](OC)[C@H]4[C@@H]1[C@@]3(C1C[C@@]3(O)[C@H](OC(=O)c5ccccc5)C1[C@]4(OC(C)=O)[C@@H](O)[C@H]3OC)[C@@H](OC)C[C@H]2O` (stereo not given in full) [Aconitine], which “fraction of GFP-LC3-positive cells” value is on record?
Answer: 0.413

Question: For `Cc1c2ccncc2c(C)c2c1[nH]c1ccccc12` [Ellipticine], which “fraction of GFP-LC3-positive cells” value is on record?
Answer: 0.954

Question: With `Cc1nccc2c1[nH]c1ccccc12.Cl` [Harmane hydrochloride] as the compound, how does the “fraction of GFP-LC3-positive cells” value read?
Answer: 0.55

Question: `O=C(CCCN1CCC(n2c(=O)[nH]c3ccccc32)CC1)c1ccc(F)cc1` [Benperidol] was tested. Which “fraction of GFP-LC3-positive cells” value did it give?
Answer: 0.358

Question: For `COc1cc2c(c(OC)c1OC)-c1ccc(OC)c(=O)cc1[C@@H](NC(C)=O)CC2` [Colchicine], which “fraction of GFP-LC3-positive cells” value is on record?
Answer: 0.906

Question: How did the “fraction of GFP-LC3-positive cells” value turn out when `COC1=C[C@@H]2C3=C([C@@H]2C1=O)[C@@H](NC(C)=O)CCc1cc(OC)c(OC)c(OC)c13` [Lumicolchicine gamma] was run?
Answer: 0.401

Question: `COc1cc2c(c(OC)c1OC)-c1ccc(O)c(=O)cc1[C@@H](N)CC2` [Trimethylcolchicinic acid] was tested. Which “fraction of GFP-LC3-positive cells” value did it give?
Answer: 0.415

Question: `CC[C@@H]1/C=C/C=C/C[C@H](C)[C@@H](O)[C@](C)(O)C(=O)[C@H](C)[C@@H](O)[C@H](C)C(=O)[C@H](C)[C@@H](O)[C@H](C)/C=C/C(=O)O[C@H]2[C@@H](C)[C@@H](CC1)O[C@@]1(CC[C@@H](C)[C@@H](C[C@H](C)O)O1)[C@@H]2C` [oligomycin A] was tested. Which “fraction of GFP-LC3-positive cells” value did it give?
Answer: 0.578

Question: `CC1=C2C[C@H]3[C@@H](CC=C4C[C@@H](O)CC[C@@]43C)[C@@H]2CC[C@]12O[C@@H]1C[C@H](C)CN[C@H]1[C@H]2C` [cyclopamine] was tested. Which “fraction of GFP-LC3-positive cells” value did it give?
Answer: 0.448

Question: How did the “fraction of GFP-LC3-positive cells” value turn out when `CCCCC/C=C\C/C=C\C/C=C\C/C=C\CCCC(=O)NCC(=O)O` [N-Arachidonoylglycine] was run?
Answer: 0.376

Question: For `CCCCC/C=C\C/C=C\C/C=C\C/C=C\CCCC(=O)NCC(=O)O`, which “fraction of GFP-LC3-positive cells” value is on record?
Answer: 0.263

Question: With `CCCCC/C=C\C/C=C\C/C=C\C/C=C\CCCC(=O)NCCc1ccc(O)c(O)c1` [Arachidonoyl dopamine] as the compound, how does the “fraction of GFP-LC3-positive cells” value read?
Answer: 0.658

Question: For `CCCCC/C=C\C/C=C\C/C=C\C/C=C\CCCC(=O)NCc1ccc(O)c(OC)c1` [Arvanil], which “fraction of GFP-LC3-positive cells” value is on record?
Answer: 0.848

Question: For `CC(C)NCC(O)c1ccc(N)c(C#N)c1` (stereo not given), which “fraction of GFP-LC3-positive cells” value is on record?
Answer: 0.462

Question: For `COc1cc([C@@H]2c3cc4c(cc3[C@H](O)[C@H]3COC(=O)[C@H]23)OCO4)cc(OC)c1OC` [Podophyllotoxin], which “fraction of GFP-LC3-positive cells” value is on record?
Answer: 0.884

Question: How did the “fraction of GFP-LC3-positive cells” value turn out when `COc1ccc2c(c1OC)C(=O)O[C@@H]2[C@H]1c2cc3c(cc2CCN1C)OCO3.Cl` [Hydrastine hydrochloride] was run?
Answer: 0.423

Question: How did the “fraction of GFP-LC3-positive cells” value turn out when `Cl.Cl.Fc1ccc(C(OCCN2CCN(CCCc3ccccc3)CC2)c2ccc(F)cc2)cc1` was run?
Answer: 0.168

Question: With `CO/C1=C\C(C)=C\[C@@H](C)[C@@H](O)[C@@H](C)C/C(C)=C/C=C/[C@H](OC)[C@@H]([C@@H](C)[C@@H](O)[C@H](C)[C@@]2(O)C[C@@H](O)[C@H](C)[C@@H](C(C)C)O2)OC1=O` [bafilomycin A1] as the compound, how does the “fraction of GFP-LC3-positive cells” value read?
Answer: 0.924

Question: For `O[C@H]1[C@H]2[C@H](O)CCCN2C[C@H]1O` [swainsonine], which “fraction of GFP-LC3-positive cells” value is on record?
Answer: 0.371

Question: `CN1CCC2=C[C@H](O)[C@H]3OC(=O)c4cc5c(cc4[C@H]3[C@@H]21)OCO5` [Hippeastrine hydrobromide] was tested. Which “fraction of GFP-LC3-positive cells” value did it give?
Answer: 0.407

Question: Which “fraction of GFP-LC3-positive cells” value does the source give for `CN1CCc2cc3c(cc2[C@H]1[C@@H]1OC(=O)c2c1ccc1c2OCO1)OCO3` [Bicuculline (+)] here?
Answer: 0.326

Question: With `CN1Cc2c(ccc3c2OCO3)[C@@H]2[C@H]1c1cc3c(cc1C[C@@H]2O)OCO3.O` [Chelidonine (+)] as the compound, how does the “fraction of GFP-LC3-positive cells” value read?
Answer: 0.93
